The whole screen tested about 5,500 compounds, of which about 2,000 (36%) were called active. Not shown: some 18% with an inconclusive outcome. No stated cut-off is given here; in the data, active means normalized growth mostly below about 0.91 (no sharp cut-off); inconclusive means no clear call, values can overlap the other calls; inactive means mostly above about 0.92. The list shows a part of the results.
Experiment: chemical genetic growth profiling, strain panel (AID 1159580);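 further: tested at 20 µM; growth read once vehicle control cultures reached saturation at 30 °C; 1 = growth at the plate median or of vehicle wells; lower values mean less growth of the strain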
Conditions: S. cerevisiae deletion strains, growth OD

Measured: normalized growth

C[C@H]1O[C@H](O[C@H]2[C@H](O)[C@@H](O)[C@@H](O[C@H]3[C@H](O)[C@@H](O)C(O)O[C@@H]3CO)O[C@@H]2CO)[C@H](O)[C@@H](O)[C@@H]1N[C@H]1C=C(CO)[C@@H](O)[C@H](O)[C@H]1O (some centres undefined)
inactive: locus YAL021C, strain ccr4, hits give low values 0.999 | locus YAL026C, strain drs2, hits give low values 1.03 | locus YAL030W, strain snc1, hits give low values 0.993 | locus YBL061C, strain skt5, hits give low values 0.984 | locus YBR009C, strain hhf1, hits give low values 1.01 | locus YBR023C, strain chs3, hits give low values 1.01 | locus YBR171W, strain sec66, hits give low values 0.979 | locus YBR231C, strain swc5, hits give low values 0.982 | locus YBR279W, strain paf1, hits give low values 1.01 | locus YCL011C, strain gbp2, hits give low values 1.03 | locus YCL016C, strain dcc1, hits give low values 1.02 | locus YCL069W, strain vba3, hits give low values 1 | locus YCR088W, strain abp1, hits give low values 0.991 | locus YDL005C, strain med2, hits give low values 1 | locus YDL040C, strain nat1, hits give low values 0.99 | locus YDR001C, strain nth1, hits give low values 0.995 | locus YDR069C, strain doa4, hits give low values 0.985 | locus YDR137W, strain rgp1, hits give low values 0.998 | locus YDR159W, strain sac3, hits give low values 0.981 | locus YDR195W, strain ref2 0.936 | locus YDR297W, strain sur2, hits give low values 0.988 | locus YDR334W, strain swr1, hits give low values 0.983 | locus YDR335W, strain msn5, hits give low values 0.974 | locus YDR392W, strain spt3, hits give low values 1.04 | locus YEL003W, strain gim4, hits give low values 0.974 | locus YEL037C, strain rad23, hits give low values 0.988 | locus YEL061C, strain CIN8 (second series), hits give low values 0.994 | locus YER015W, strain faa2, hits give low values 1.01 | locus YER016W, strain bim1, hits give low values 1 | locus YER111C, strain swi4, hits give low values 0.984 | locus YER155C, strain BEM2 (second series), hits give low values 0.977 | locus YFR010W, strain ubp6, hits give low values 0.978 | locus YGL167C, strain pmr1, hits give low values 0.974 | locus YGL173C, strain kem1, hits give low values 0.955 | locus YGL227W, strain vid30, hits give low values 0.987 | locus YGL240W, strain doc1, hits give low values 0.964 | locus YGL253W, strain hxk2, hits give low values 0.999 | locus YHR013C, strain ard1, hits give low values 0.992 | locus YHR027C, strain rpn1, hits give low values 1.01 | locus YHR030C, strain SLT2, hits give low values 0.955 | locus YHR079C, strain IRE1, hits give low values 0.959 | locus YHR142W, strain chs7, hits give low values 0.989 | locus YJL092W, strain hpr5, hits give low values 0.977 | locus YJL095W, strain BCK1 (second series), hits give low values 0.993 | locus YJL095W, strain BCK1, hits give low values 0.957 | locus YJL115W, strain asf1, hits give low values 0.974 | locus YJL129C, strain trk1, hits give low values 0.969 | locus YJL154C, strain vps35, hits give low values 0.964 | locus YJL164C, strain tpk1, hits give low values 1.01 | locus YJL166W, strain qcr8, hits give low values 0.971 | locus YJL187C, strain SWE1, hits give low values 0.999 | locus YJR066W, strain TOR1, hits give low values 0.916 | locus YKL160W, strain elf1, hits give low values 0.968 | locus YKR026C, strain gcn3, hits give low values 0.995 | locus YKR091W, strain srl3, hits give low values 0.988 | locus YLL001W, strain dnm1, hits give low values 0.945 | locus YLL026W, hits give low values 1.01 | locus YLL041C, strain sdh2, hits give low values 0.988 | locus YLR027C, strain aat2, hits give low values 0.993 | locus YLR113W, strain HOG1, hits give low values 0.933 | locus YLR221C, strain rsa3, hits give low values 1.03 | locus YLR258W, strain gsy2, hits give low values 1.01 | locus YLR262C, strain YPT6 (second series), hits give low values 0.959 | locus YLR320W, strain mms22, hits give low values 1.01 | locus YLR342W, strain FKS1, hits give low values 0.973 | locus YLR357W, strain rsc2, hits give low values 0.985 | locus YLR370C, strain arc18, hits give low values 0.993 | locus YLR384C, strain iki3, hits give low values 0.977 | locus YML120C, strain ndi1, hits give low values 0.98 | locus YMR058W, strain fet3, hits give low values 0.996 | locus YMR125W, strain sto1, hits give low values 0.996 | locus YMR129W, hits give low values 0.989 | locus YMR205C, strain PFK2, hits give low values 0.983 | locus YMR231W, strain pep5, hits give low values 0.991 | locus YNL071W, strain lat1, hits give low values 1.01 | locus YNL183C, strain NPR1, hits give low values 0.923 | locus YNL209W, strain ssb2, hits give low values 1.01 | locus YNL248C, strain rpa49, hits give low values 1.01 | locus YNL322C, strain KRE1 (second series), hits give low values 0.988 | locus YNR049C, strain mso1, hits give low values 0.987 | locus YOR001W, strain rrp6, hits give low values 0.96 | locus YOR070C, strain gyp1, hits give low values 1.01 | locus YOR080W, strain dia2, hits give low values 0.98 | locus YOR083W, strain WHI5, hits give low values 0.987 | locus YOR106W, strain vam3, hits give low values 0.979 | locus YOR231W, strain MKK1, hits give low values 0.953 | locus YOR265W, strain rbl2, hits give low values 0.992 | locus YOR270C, strain vph1, hits give low values 1 | locus YOR290C, strain snf2, hits give low values 1.01 | locus YPL051W, strain arl3, hits give low values 1 | locus YPL078C, strain atp4, hits give low values 0.948 | locus YPL106C, strain sse1, hits give low values 1.02 | locus YPL240C, strain hsp82, hits give low values 0.988 | locus YPL256C, strain CLN2, hits give low values 0.967
